Measured values published in PubChem BioAssay.

Assay: COS7 lysate on small-molecule microarray, probe aHis, 635 nm (AID 1123);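 also: z-score combines 667nm fluorescence intensity with signal-to-noise per printed compound spot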
Conditions: COS7 cell lysate, fluorescence, higher = more signal

Compared with CCN(CC)c1ccc(N2CC=CC34O[C@@H]5C=CCOC(=O)[C@@H]5[C@H]3C(=O)N(CCO)[C@@H]4C2=O)cc1 (stereo not given in full), NC(=O)N1C(=O)C2C(C1=O)C1C=C(CCCO)C2C(c2ccc(CN3CCCC3)cc2)N1Cc1cccc(OC(F)(F)F)c1 (stereo not given) is higher in composite z-score: -0.368 for the first, 0.904 for the second.

Compared with CCOC(=O)C1=CC[C@@H](c2ccccc2)N(S(=O)(=O)C[Si](C)(C)C)[C@H]1c1ccccc1, CCC[C@@H]1C=C(C(=O)OCC)[C@H](c2ccccc2)N1S(=O)(=O)c1ccc(C)cc1 is lower in composite z-score: 1.27 for the first, -0.0844 for the second.

First: CN(C)CCCC[C@@H]1NC(=O)[C@@H]2C[C@H](C(=O)NCc3ccc(F)cc3)[C@H](c3ccc(O)cc3)N2C1=O
Second: CN(C)CCCC[C@@H]1NC(=O)[C@H]2C[C@@H](C(=O)NCc3ccc(F)cc3)[C@@H](c3ccc(O)cc3)N2C1=O
The composite z-score of the first is lower: 0.901 for the first, 2.25 for the second.

Compared with C=CCOC(=O)[C@H]1[C@@H]2C(=O)O[C@@H](c3ccccc3)[C@@H](c3ccccc3)N2[C@@H](c2ccc(OCCOC(=O)[C@@H]3C[C@@H]4C(=O)N[C@@H](CC(C)C)C(=O)N4[C@@H]3c3ccc(O)cc3)cc2)[C@]12C(=O)Nc1ccc(I)cc12, COc1ccc(C#Cc2ccc3c(c2)[C@]2(C(=O)N3)[C@H](C(=O)Nc3nc4ccccc4s3)[C@H]3C(=O)O[C@H](c4ccccc4)[C@H](c4ccccc4)N3[C@@H]2c2ccc(OCCO)cc2)cc1 is lower in composite z-score: 2.52 for the first, 2.46 for the second.

Compared with COCCCNC(=O)[C@@H]1c2ccccc2C(=O)N(C2CCCCC2)[C@H]1c1ccc(CO)cc1, CC(C)CNC(=O)[C@@H]1c2ccccc2C(=O)N(C(C)C)[C@H]1c1ccc(CO)cc1 is lower in composite z-score: 1.08 for the first, 0.435 for the second.

Going from C=CCC(OC(C)=O)[C@@H]1[C@@H](N(Cc2ccc(-c3cccc(C(F)(F)F)c3)o2)C(=O)c2cccc3ccccc23)c2cc(OCCCO)ccc2N1C(=O)c1ccc2ccccc2n1 (stereo not given in full) to C=CCC(OC(C)=O)[C@@H]1[C@@H](N(Cc2ccc(-c3cccc(C(F)(F)F)c3)o2)C(=O)c2cccc3ccccc23)c2cc(OCCCO)ccc2N1C(=O)c1ccc2ccccc2c1 (stereo not given in full), the composite z-score falls from 0.385 to 0.289.

Going from C[N+](C)(C)CCCC[C@@H]1NC(=O)[C@H]2C[C@@H](C(=O)NCCCCCNC(=O)CS)[C@@H](c3ccc(O)cc3)N2C1=O to CCOC(=O)C[C@H]1[C@H](OC(=O)c2ccc(-c3ccccc3)cc2)[C@@H](NC(=O)CC(C)C)c2cc(OCCCO)ccc2N1C(=O)Cc1ccc(OC)cc1, the composite z-score falls from 1.45 to 0.179.

First: C=CCC(OC(C)=O)[C@@H]1[C@@H](N(Cc2cccc3ccccc23)C(=O)c2cccc3ccccc23)c2cc(OCCCO)ccc2N1C(=O)Cc1ccc2ccccc2c1 (stereo not given in full)
Second: CCOC(=O)C[C@H]1[C@H](OC(=O)c2ccc(C(=O)c3ccccc3)cc2)[C@@H](NC(=O)c2ccc3ccccc3c2)c2cc(OCCCO)ccc2N1C(=O)c1ccc2ccccc2n1
The composite z-score of the first is lower: -0.331 for the first, 0.853 for the second.

First: COc1ccc(C(O)C2C=CC3C(=O)N(C)C(=O)C3N2Nc2ccc([N+](=O)[O-])cc2[N+](=O)[O-])cc1OCc1ccccc1 (stereo not given)
Second: N#Cc1ccc(C(O)C2C=CC3C(=O)NC(=O)C3N2Nc2ccccn2)cc1 (stereo not given)
The composite z-score of the first is higher: 2.36 for the first, 0.767 for the second.

Compared with COCCOC(=O)N1C(=O)[C@@]2(c3cc(C#CCC(C(=O)OC)C(=O)OC)ccc31)[C@H](C(=O)N1CCc3cc(OC)c(OC)cc3C1)[C@H]1C(=O)O[C@H](c3ccccc3)[C@H](c3ccccc3)N1[C@@H]2c1ccc(O)cc1, COCCOC(=O)N1C(=O)[C@@]2(c3cc(C#CCC(C(=O)OC)C(=O)OC)ccc31)[C@H](C(N)=O)[C@H]1C(=O)O[C@H](c3ccccc3)[C@H](c3ccccc3)N1[C@@H]2c1ccc(OCCO)cc1 is higher in composite z-score: 1.72 for the first, 1.87 for the second.

Going from C=CCNC(=O)[C@@H]1[C@H]2C(=O)O[C@H](c3ccccc3)[C@H](c3ccccc3)N2[C@H](c2ccc(O)cc2)[C@@]12C(=O)Nc1ccc(C#CC3(O)CCCCCC3)cc12 to COCCOC(=O)N1C(=O)[C@@]2(c3ccccc31)[C@H](C(=O)N1CCCCCCC1)[C@H]1C(=O)O[C@H](c3ccccc3)[C@H](c3ccccc3)N1[C@@H]2c1ccc(O)cc1, the composite z-score rises from 1.04 to 3.97.

First: CC(C)C[C@H]1NC(=O)[C@@]23C(=O)N[C@@H](Cc4ccccc4)C2[C@H](C)[C@@]2(C)O[C@H]2C3/C=C/C/C=C\CNC(=O)[C@@H]2CCCN2C1=O (stereo not given in full)
Second: COC(=O)[C@@]1(Cc2ccccc2)[C@@H]2[C@@H](CC(=O)[C@H]2CC(=O)C(=O)N(C)C)CN1C(=O)c1ccccc1
The composite z-score of the first is lower: 1.23 for the first, 2.87 for the second.

Going from CCCC[C@@H]1C[C@H]1[C@@H](NC(=O)Cc1ccccc1)c1ccc(Cl)cc1 to Cc1c(NC(=O)/C(C#N)=C/c2ccc(Cl)cc2)c(=O)n(-c2ccccc2)n1C, the composite z-score falls from 2.76 to 1.65.

Going from O=C1NC(=O)C2C1C=CC(C(O)c1ccc(F)cc1)N2Nc1ccccn1 (stereo not given) to COc1ccc([Si](C)(C)[C@H]2[C@H](CCn3cc([C@H](O)c4ccccc4)nn3)O[C@@]3(C(=O)N(C)c4c(Br)cc(C)cc43)[C@@H]2C)cc1, the composite z-score falls from 2.77 to -0.215.

Going from COc1ccc([Si](C)(C)[C@H]2[C@H](CC(=O)N3Cc4ccccc4C[C@H]3CO)O[C@@]3(C(=O)N(Cc4cccc(N5C(=O)c6cccc7cccc5c67)c4)c4ccccc43)[C@@H]2C)cc1 to O=C1c2ccccc2[C@](Cc2ccccc2I)(C(=O)O)[C@H](c2ccc(CO)cc2)N1Cc1ccccc1, the composite z-score falls from 1.32 to 1.25.

Going from COC(=O)[C@]1(CO)N=C(c2ccc(OCCCO)cc2)O[C@@H]1c1ccccc1CN=[N+]=[N-] to C=CC[C@@]1(C(=O)O)N=C(c2ccc(OCCCO)cc2)O[C@@H]1c1ccccc1CN=[N+]=[N-], the composite z-score rises from 1.25 to 1.9.

Going from COCCOC(=O)N1C(=O)[C@@]2(c3cc(C#CCC(C(=O)OC)C(=O)OC)ccc31)[C@H](c1ccc(OCCO)cc1)N1[C@H](c3ccccc3)[C@H](c3ccccc3)OC(=O)[C@H]1[C@@H]2C(=O)N1CCCCCCC1 to COC(=O)[C@@]1(Cc2ccccc2)[C@H]2c3cc(C(=O)N4CCCC4)n(Cc4ccc(C(F)(F)F)nc4)c3C[C@H]2CN1C(=O)c1ccccc1, the composite z-score falls from 3.41 to 3.1.

For CC1(C)OC[C@@]23C=C(Br)[C@@H](C[C@H]12)[C@@]1(CO1)C3=O, the composite z-score was -0.0842.
